# PAD4 FP inh – PAD4 (human) enzyme inhibition; inhibition, % at 6.36 µM; recombinant PAD4, RCA probe fluorescence polarization; 0.41% of 330,000 active; AID 485272;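 active means percent inhibition above a cutoff equal to the mean of all tested compounds plus 3 SD, cut at about 15% in these data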;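 further: 0% = PAD4 with RCA probe and DMSO and 100% = probe without PAD4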
# TCR-CD3 inh – inhibitors of human TCR-CD3 interaction. TAMRA-labeled TCR probe fluorescence, biochemical. inhibition, % at 9.4 µM. 0.37% of 360,000 active. AID 651800; in the data active means inhibition above about 19%;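 further: recombinant mutant TCR 2C K166C tagged with TAMRA read by polarization; 0% = receptor in buffer alone and 100% = receptor with positive control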
# PME-1 inh – PME-1 (human) inhibition | recombinant PME-1, FP-Rh probe fluorescence polarization | inhibition, % at 5.9 µM | 0.53% of 320,000 active | AID 2130;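 active means inhibition above the campaign mean of all compounds plus 3 SD, cut at about 26% in these data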;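 further: competitive labeling of PME-1 active site by serine hydrolase directed probe; 0% = PME-1 with DMSO and 100% = wells lacking PME-1 enzyme; inhibitors block probe labeling so polarization falls and inhibition rises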
# PRMT1 inh – blocks human protein arginine methyltransferase 1; 1.3% of 370,000 active; recombinant PRMT1, activity-based probe fluorescence polarization; Q99873; inhibition, % at 2.79 µM; AID 652257;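 active means inhibition above about 21% made by adding two undisclosed values, limit read from the data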
# SIAE inh – blocks human sialic acid acetylesterase. AID 1053197. 0.69% of 370,000 active. inhibition, % at 9.66 µM. SIAE FP-Rh probe binding, fluorescence polarization;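 active means inhibition above a cutoff: mean of compounds within the control limits plus 3 SD of those, cut at about 17% in these data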;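 further: 0% = plate median of compound wells and 100% = probe without SIAE protein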
# Target sequence (Q9HAT2 whole entry, looked up): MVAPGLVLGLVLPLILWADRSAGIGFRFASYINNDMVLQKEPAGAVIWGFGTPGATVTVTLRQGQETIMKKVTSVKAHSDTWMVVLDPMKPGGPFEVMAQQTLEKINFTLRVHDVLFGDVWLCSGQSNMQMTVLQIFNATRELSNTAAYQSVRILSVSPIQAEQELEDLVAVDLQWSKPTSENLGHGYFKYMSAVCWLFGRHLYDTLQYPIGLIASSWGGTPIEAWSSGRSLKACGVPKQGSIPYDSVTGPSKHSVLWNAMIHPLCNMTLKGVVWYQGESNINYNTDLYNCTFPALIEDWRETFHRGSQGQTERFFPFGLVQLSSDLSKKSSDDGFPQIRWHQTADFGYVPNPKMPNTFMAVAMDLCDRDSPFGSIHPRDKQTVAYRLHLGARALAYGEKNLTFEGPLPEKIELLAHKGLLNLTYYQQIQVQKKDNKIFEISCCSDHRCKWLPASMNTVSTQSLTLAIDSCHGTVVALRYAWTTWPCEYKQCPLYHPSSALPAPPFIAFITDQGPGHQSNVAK
# Fam108B counter – Fam108B inhibition, counter-screen for RBBP9 inhibitors | recombinant Fam108B, FP-Rh probe fluorescence polarization | inhibition, % at 9.51 µM | 0.33% of 300,000 active;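 active means inhibition above the screen mean inhibition plus 3 SD, computed separately per campaign, cut at about 18% in these data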;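 further: inhibitors lower polarization as less probe binds the enzyme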
# PRMT1 confirm – confirmation of human PRMT1 inhibitors. 42% of 3,300 active. inhibition, % at 2.79 µM. AID 687036. recombinant His-PRMT1, activity-based probe fluorescence polarization. shares compounds with PRMT1 inh;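 active means mean inhibition across replicates above the hit cutoff derived for the earlier primary screen, cut at about 22% in these data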
# Numbers without * were called inactive; · = no result given; ! = a repeat was not active. This is a sample that favours compounds with a hit; in the whole collection about 2.6% have one here.
SMILES,PAD4 FP inh,TCR-CD3 inh,PME-1 inh,PRMT1 inh,SIAE inh,Fam108B counter,PRMT1 confirm
COc1ccc2oc(-c3ccc(NC(=O)c4ccc(N5CCOCC5)c([N+](=O)[O-])c4)cc3)nc2c1,-1.6,1.4,1.3,-0.3,-5.5,-0.4,·
CC(/C=C/c1ccc(C)o1)=C\C(=O)O,1.3,-0.7,-4.9,29.7*,6.0,-2.2,11.7
CC(=O)Nc1ccc(SCC(=O)c2cc(C)n(C)c2C)cc1,0.7,-0.2,-10.9,36.1*,6.0,7.8,15.7
CCN1C[C@@H]2[C@@H]3C(=O)N(C)C(=O)[C@@H]3[C@](CC)(C(=O)OC)N2C1=NCc1ccccc1,·,-7.6,·,2.1,5.8,·,·
CCOc1cc(CCNC(=O)c2cc3ccsc3n2C)ccc1OC,·,·,·,-0.5,3.2,·,·
O=C(NCc1ccccn1)c1cccc(S(=O)(=O)Nc2ccc(SC(F)F)cc2)c1,5.5,-1.6,0.7,78.0*,0.3,-4.1,40.4*
CSC1=N/C(=C\c2ccc(C)o2)C(=O)S1,-4.8,6.5,-2.1,31.2*,-1.8,-1.2,2.8
COc1ccccc1NC(=O)c1c(NC(=O)CCC(=O)O)sc2c1CCCCC2,-5.5,-5.0,9.3,31.8*,-3.5,4.0,-0.8
CC(C)(C)c1ccc(C(=O)Nc2cccc(C(=O)N3CCOCC3)c2)cc1,-5.8,-2.4,4.6,0.7,-2.5,1.3,·
O=C(O)c1ccccc1NC(=S)NC(=O)c1sc2ccccc2c1Cl,0.0,-6.3,0.6,31.8*,0.5,-6.1,31.8*
CC(C)(C)C(=O)OC12CCCN(C1)/C(=C/c1cccnc1)C2 (centres undefined),·,·,·,-4.4,1.3,·,·
COC(=O)C1CCN(C(=O)c2ccc3nccnc3c2)CC1,·,-3.3,·,26.1*,3.4,·,3.9
CC(C)=CCC/C(C)=C/CNCC(=O)N1c2ccccc2[C@]2(c3ccccc3)C[C@@H]3C(=O)N(C/C=C(\C)CCC=C(C)C)CC(=O)N3[C@H]12,·,·,·,-1.6,3.0,·,·
O=C1CC(Sc2ccc(Cl)cc2)C(=O)N1c1ccc2c(c1)OCCO2 (centres undefined),-0.8,-0.7,-0.5,55.2*,-52.5,0.5,44.9*
CCN(CC)CCSC(=O)C(c1ccccc1)c1ccccc1,·,3.3,·,75.6*,6.6,·,40.1*
Cc1nc2sc(C(c3ccco3)N3CCc4ccccc4C3)c(O)n2n1 (centres undefined),2.9,10.6,-6.2,45.2*,-0.7,6.3,15.2
Cc1ccc(CN(Cc2cc3cc4c(cc3[nH]c2=O)OCCO4)Cc2nnnn2Cc2ccco2)cc1,-12.2,2.8,0.6,43.2*,6.0,2.8,13.2
Cc1cc(Br)cn2c(Cc3ccccc3)c(-c3cccc(Cl)c3)nc12,·,3.5,·,8.8,-12.3,·,·
COc1ccc(/C(C)=N/NC(=O)c2ccncc2)cc1,-4.1,3.1,-5.3,0.2,1.8,-4.5,·
CNCC(O)C(O)C(O)C(O)CO (centres undefined),3.0,-0.7,-3.2,-2.6,1.4,2.9,·
Oc1ccccc1N=Cc1sc2ccccc2c1Cl,-11.4,6.0,-0.4,5.6,11.7,0.9,·
Cc1ccc(NC(=O)c2cc(N3C(=O)C=CC3=O)ccc2N2CCOCC2)cc1,·,7.3,·,90.7*,0.1,·,89.0*
COc1ccc(CCN2C(=O)CC(NCCc3ccc(S(N)(=O)=O)cc3)C2=O)cc1OC (centres undefined),0.6,5.0,-3.8,41.5*,7.4,3.2,1.4
Nc1nc(N)c2cc(Sc3ccc(Cl)cc3)ccc2n1,·,-1.4,·,-2.2,7.0,·,·
COc1cccc(NC(=O)n2ccc3ccc(-c4ccc5cc[nH]c5c4)cc32)c1,·,·,·,1.2,-24.7,·,·
CN1C[C@]2(C=C3CCCCC3n3c(=O)n(-c4ccccc4)c(=O)n32)N(C(=O)OCc2ccccc2)C1=NC(=O)c1ccccc1 (some centres undefined),·,·,·,3.2,2.4,·,·
O=C(NN1C(=O)C2C3C=CC(O3)C2C1=O)c1cccc(Br)c1 (centres undefined),-0.1,2.3,-1.3,40.3*,6.1,4.4,8.5
COc1ccc(CCNC(=O)CCc2cc(OC)c(OC)c(OC)c2)cc1,1.6,-3.4,0.7,11.8,-4.2,4.4,·
